Values joined by “and” are separate entries in the source; they are usually repeats but may differ in a detail not shown here. Equal entries are not always repeated. Where a structure was tested more than once in an assay, its records may differ in their call. Active and inactive are the calls of the source. How the source made its calls: active means hit-call score of the fitted dose curve at least 0.9, where 1 is the maximum; inactive means score below 0.9.
Assays:
[1] = BSK_MyoF_SRB: Viability Assessment in the BioMAP Diversity Plus: MyoF Assay (AID 2284267); settings: primary human lung fibroblasts;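 further: total protein by SRB absorbance in parallel cultures as cytotoxicity measure; cells assessed 24 h after compound addition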
In short: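 In this viability endpoint, fibroblasts from human lung are treated for 24 h, TCA-fixed, SRB-stained (0.1%) and read at 560 nm. Gain of signal relative to DMSO defines activity.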

[2] = read-out: Matrix Metallopeptidase 1 (MMP1), MMP1 (gene 4312); assay: BSK_MyoF_MMP1: BioMAP Diversity Plus: MyoF Assay for Matrix Metallopeptidase 1 (MMP1) Biomarker Activity (AID 2284268); settings: primary human lung fibroblasts
In short: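 ELISA readout of MMP1 in primary human lung fibroblast cultures, 24 h post-dosing. Gain of signal versus DMSO vehicle control defines activity. Parallel SRB staining (0.1% after 10% TCA fixation, 560 nm) flags overt cytotoxicity.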

[3] = read-out: TIMP metallopeptidase inhibitor 1 (TIMP1), TIMP1 (gene 7076); assay: BSK_MyoF_TIMP1: BioMAP Diversity Plus: MyoF Assay for TIMP metallopeptidase inhibitor 1 (TIMP1) Biomarker Activity (AID 2284269); settings: primary human lung fibroblasts
In short: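 ELISA read-out of TIMP-1 from primary human lung fibroblast cultures 24 h after compound dosing; gain of signal relative to DMSO vehicle baseline defines activity.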

[4] = read-out: Intercellular Adhesion Molecule 1 (ICAM1), ICAM1 (gene 3383); assay: BSK_BE3C_ICAM1: BioMAP Diversity Plus: BE3C Assay for Intercellular Adhesion Molecule 1 (ICAM1) Biomarker Activity (AID 2284278); settings: primary human bronchial epithelial cells;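 further: cell-surface ICAM-1 protein level quantified by ELISA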
In short: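 hu bronchial epithelial primary cells, 24 h cpd exposure, ICAM-1 ELISA; gain-of-signal fit vs DMSO baseline.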

[5] = read-out: Interferon-inducible T-cell alpha chemoattractant (ITAC), CXCL11 (gene 6373); assay: BSK_BE3C_ITAC: BioMAP Diversity Plus: BE3C Assay for Interferon-inducible T-cell alpha chemoattractant (ITAC) Biomarker Activity (AID 2284279); settings: primary human bronchial epithelial cells
In short: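 ELISA read-out of I-TAC after 24 h chemical dosing of human lung primary bronchial epithelial cells; gain-of-signal fit vs DMSO baseline. Parallel SRB total-protein staining (0.1% SRB, 10% TCA fixation, 560 nm) assessed cytotoxicity.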

[6] = read-out: Interleukin-8 (IL8), CXCL8 (gene 3576); assay: BSK_BE3C_IL8: BioMAP Diversity Plus: BE3C Assay for Interleukin-8 (IL8) Biomarker Activity (AID 2284280); settings: primary human bronchial epithelial cells
In short: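 Measured at 24 h after treatment, IL-8 from human primary bronchial epithelial cells is determined by ELISA, and the response is modelled as increasing relative to DMSO negative control.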

[7] = read-out: Epidermal growth factor receptor (EGFR), EGFR (gene 1956); assay: BSK_BE3C_EGFR: BioMAP Diversity Plus: BE3C Assay for Epidermal growth factor receptor (EGFR) Biomarker Activity (AID 2284281); settings: primary human bronchial epithelial cells
In short: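 Measured 24 h after dosing in primary human bronchial epithelial cultures, EGFR was read by ELISA; gain of signal over DMSO control defined activity.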

KRT18 (gene 3875) = assay: BSK_BE3C_Keratin818: BioMAP Diversity Plus: BE3C Assay for Keratin 818 Biomarker Activity (AID 2284282); settings: primary human bronchial epithelial cells
In short: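 In this multiplexed primary-cell system, bronchial epithelial cells were dosed and harvested at 24 h. Keratin 8/18 was determined by ELISA and analysed for increases over DMSO controls.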

[8] = read-out: Matrix Metallopeptidase 9 (MMP9), MMP9 (gene 4318); assay: BSK_BE3C_MMP9: BioMAP Diversity Plus: BE3C Assay for Matrix Metallopeptidase 9 (MMP9) Biomarker Activity (AID 2284283); settings: primary human bronchial epithelial cells
In short: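 Human primary bronchial epithelial cells in the BE3C system were dosed with compound for 24 h. MMP-9 was measured by ELISA, and the positive-direction response was fitted relative to DMSO as baseline. Parallel SRB staining gauged cytotoxicity.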

[9] = read-out: Plasminogen activator inhibitor-1 (PAI1), SERPINE1 (gene 5054); assay: BSK_CASM3C_PAI1: BioMAP Diversity Plus: CASM3C Assay for Plasminogen activator inhibitor-1 (PAI1) Biomarker Activity (AID 2284284); settings: primary human coronary artery smooth muscle cells
[10] = read-out: Intercellular Adhesion Molecule 1 (ICAM1), ICAM1 (gene 3383); assay: BSK_hDFCGF_ICAM1: BioMAP Diversity Plus: hDFCGF Assay for Intercellular Adhesion Molecule 1 (ICAM1) Biomarker Activity (AID 2284287); settings: primary human foreskin fibroblasts
In short: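 ICAM-1 ELISA readout 24 h after dosing, DMSO as baseline, in human dermal foreskin fibroblast cultures. Cytotoxicity checked in parallel wells by SRB staining (0.1% SRB, 10% TCA fixation, 560 nm).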

[11] = read-out: Matrix Metallopeptidase 1 (MMP1), MMP1 (gene 4312); assay: BSK_BF4T_MMP1: BioMAP Diversity Plus: BF4T Assay for Matrix Metallopeptidase 1 (MMP1) Biomarker Activity (AID 2284270); settings: primary human bronchial epithelial cells with fibroblasts
In short: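 MMP-1 quantified by ELISA in primary human bronchial epithelial/dermal fibroblast co-cultures, 24 hours post-dosing, with DMSO as baseline; parallel sulforhodamine B staining (560 nm) tracks overt cytotoxicity.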

[12] = read-out: Matrix Metallopeptidase 3 (MMP3), MMP3 (gene 4314); assay: BSK_BF4T_MMP3: BioMAP Diversity Plus: BF4T Assay for Matrix Metallopeptidase 3 (MMP3) Biomarker Activity (AID 2284271); settings: primary human bronchial epithelial cells with fibroblasts
In short: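 MMP-3 level read by ELISA after 24 h chemical exposure of bronchial epithelial cell/dermal fibroblast co-cultures, fitted upward relative to DMSO. Parallel cultures stained with 0.1% SRB after TCA fixation gauge overt cytotoxicity.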

[13] = read-out: Tissue plasminogen activator (tPA), PLAT (gene 5327); assay: BSK_BF4T_tPA: BioMAP Diversity Plus: BF4T Assay for Tissue plasminogen activator (tPA) Biomarker Activity (AID 2284272); settings: primary human bronchial epithelial cells with fibroblasts
In short: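 tPA level quantified by ELISA at 24 h post-treatment in bronchial epithelial/dermal fibroblast co-cultures, gain of signal scored against DMSO baseline. Parallel cultures stained with 0.1% SRB (560 nm) to flag overt cytotoxicity.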

[14] = read-out: Plasminogen Activator Inhibitor-1 (PAI1), SERPINE1 (gene 5054); assay: BSK_BF4T_PAI1: BioMAP Diversity Plus: BF4T Assay for Plasminogen Activator Inhibitor-1 (PAI1) Biomarker Activity (AID 2284273); settings: primary human bronchial epithelial cells with fibroblasts
In short: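 PAI-1 levels quantified by ELISA 24 h post-dosing in bronchial epithelial cell plus dermal fibroblast cultures. Signal gain referenced to DMSO baseline. Sulforhodamine B total-protein staining of parallel wells checked cytotoxicity.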

[15] = BSK_BF4T_SRB: Viability Assessment in the BioMAP Diversity Plus: BF4T Assay (AID 2284274); settings: primary human bronchial epithelial cells with fibroblasts
In short: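 Cytotoxicity measured as total protein: cells fixed with 10% TCA, stained with 0.1% SRB, read at 560 nm. Bronchial epithelial/dermal fibroblast co-culture, 24 h after dosing, with positive-direction fitting relative to DMSO.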

[16] = read-out: urokinase Plasminogen Activator (uPA), PLAU (gene 5328); assay: BSK_BF4T_uPA: BioMAP Diversity Plus: BF4T Assay for urokinase Plasminogen Activator (uPA) Biomarker Activity (AID 2284275); settings: primary human bronchial epithelial cells with fibroblasts
In short: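 uPA levels measured by ELISA at 24 hours in BF4T cultures (bronchial epithelial cells plus dermal fibroblasts) and compared with DMSO; cytotoxicity tracked in parallel cultures by sulforhodamine B staining.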

[17] = read-out: Matrix Metallopeptidase 9 (MMP9), MMP9 (gene 4318); assay: BSK_BF4T_MMP9: BioMAP Diversity Plus: BF4T Assay for Matrix Metallopeptidase 9 (MMP9) Biomarker Activity (AID 2284276); settings: primary human bronchial epithelial cells with fibroblasts
In short: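 MMP-9 levels were measured by ELISA after 24 h exposure of bronchial epithelial cell/dermal fibroblast co-cultures, with DMSO as baseline. Parallel cultures were stained with 0.1% SRB after TCA fixation, read at 560 nm, to flag overt cytotoxicity.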

[18] = read-out: Interleukin-8 (IL8), CXCL8 (gene 3576); assay: BSK_IMphg_IL8: BioMAP Diversity Plus: IMphg Assay for Interleukin-8 (IL8) Biomarker Activity (AID 2284277); settings: primary human endothelial cells with macrophages
In short: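 IL-8 levels were measured by ELISA 24 h after dosing in primary human venular endothelial cell–macrophage cultures, referenced to DMSO; parallel SRB staining monitored overt cytotoxicity.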

[19] = read-out: Vascular cell adhesion molecule 1 (VCAM1), VCAM1 (gene 7412); assay: BSK_IMphg_VCAM1: BioMAP Diversity Plus: IMphg Assay for Vascular cell adhesion molecule 1 (VCAM1) Biomarker Activity (AID 2284286); settings: primary human endothelial cells with macrophages
In short: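 ELISA read-out of VCAM-1 on venular endothelial cell/macrophage co-cultures at 24 h post-treatment, with DMSO as baseline and positive-direction fitting. Parallel sulforhodamine B total-protein staining (560 nm) served as the overt cytotoxicity measure.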

Measured: AC50

CC=CC(=O)C1=C(C)C=CCC1(C)C
inactive: [1] | [2] | [3]

CCCCCCCCCC(=O)OCC
inactive: [1] | [2] | [3]

CCCO[Si](OCCC)(OCCC)OCCC
inactive: [4] | [5] | [6] | [7] | KRT18 (gene 3875) | [8] | [9] | [10]

COc1ccccc1NC(=O)CC(C)=O
inactive: [1] | [2] | [3]

CC(C)(C)c1cccc(O)c1
inactive: [1] | [2] | [3]

CCCCN(CCO)CCO
inactive: [4] | [5] | [6] | [7] | KRT18 (gene 3875) | [8] | [9] | [10]

CCOC(=O)CCCCCCCCC(=O)OCC
inactive: [1] | [2] | [3]

CC1=CC(C)C(C=O)C(C)C1 (stereo not given) (tested in a mixture with another compound)
inactive: [1] | [2] | [3]

C=C(C)C(=O)OCCC(F)(F)C(F)(F)C(F)(F)C(F)(F)C(F)(F)C(F)(F)C(F)(F)C(F)(F)F
inactive: all assays above

C=C1CC/C=C(\C)CC[C@@H]2[C@@H]1CC2(C)C
active: [1] 28.8 µM | [2] 9.66 µM | [3] 34.6 µM

OCC(F)(OC(F)(F)C(F)(OC(F)(F)C(F)(F)C(F)(F)F)C(F)(F)F)C(F)(F)F (stereo not given)
inactive: [2] | [3] | [11] | [12] | [13] | [14] | [15] | [16] | [17] | [18] | [4] | [5] | [6] | [7] | KRT18 (gene 3875) | [8] | [9] | [19]
active: [1] 2.54 µM and 3.33 µM | [13] 4.28 µM | [5] 5.2 µM | [10] 5.06 µM and 2.52 µM

OCCN1CCOCC1
inactive: [1] | [2] | [3]

C=CC(=O)OCC(CO)(COC(=O)C=C)COC(=O)C=C
inactive: [2]
active: [1] 0.642 µM | [3] 2.05 µM

CC1(C)[C@H](C=C(Cl)Cl)[C@H]1C(=O)OCc1cccc(Oc2ccccc2)c1
inactive: [1] | [2] | [3]

O=S(=O)(O)C(F)(F)C(F)(F)OC(F)(F)C(F)(F)F
inactive: [1] | [2] | [3] | [11] | [12] | [13] | [14] | [15] | [16] | [17] | [18] | [4] | [5] | [6] | [7] | KRT18 (gene 3875) | [8] | [9] | [19] | [10]
active: [12] 36.9 µM | [18] 41.7 µM

c1ccc(Sc2ccccc2)cc1
active: [1] 34.8 µM | [2] 30.8 µM | [3] 32.3 µM

CCCCCCCCCCCCS
inactive: [3]
active: [1] 20 µM | [2] 5.81 µM

CC(=O)OC(C)(C)C1CC=C(C)CC1 (stereo not given)
inactive: [1] | [2] | [3]

NC(=O)c1c(Cl)cccc1Cl
inactive: [1] | [2] | [3]

CC(=O)c1ccc(C)cc1
inactive: [4] | [5] | [6] | [7] | KRT18 (gene 3875) | [8] | [9] | [10]
